Molecules are shown by their SMILES. The whole screen tested about 3,000 compounds, of which about 1,800 (60%) were called active. The set was probably picked from earlier hits. A selection follows. Unmarked numbers belong to inactive results.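 The calls were made as follows: active = activation at or above a set limit, or at least 3 SD above the negative control mean; inactive = the rest.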

In this assay the target is Nuclear receptor subfamily 1 group D member 1 (Homo sapiens) (UniProt P20393). In words: Rev-erbα–DNA interaction modulation, retest – biochemical, FITC-DNA, fluorescence polarization, single point, confirmation (AID 1259319).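 Also: 0% = 35 nM protein with DMSO and 100% = 750 nM protein high control.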 As to conditions: Rev-erb alpha FITC-DNA binding, 90 min, at 25 µM, stronger effect = higher value.
Chain of Nuclear receptor subfamily 1 group D member 1 (Homo sapiens) (P20393 whole entry, looked up): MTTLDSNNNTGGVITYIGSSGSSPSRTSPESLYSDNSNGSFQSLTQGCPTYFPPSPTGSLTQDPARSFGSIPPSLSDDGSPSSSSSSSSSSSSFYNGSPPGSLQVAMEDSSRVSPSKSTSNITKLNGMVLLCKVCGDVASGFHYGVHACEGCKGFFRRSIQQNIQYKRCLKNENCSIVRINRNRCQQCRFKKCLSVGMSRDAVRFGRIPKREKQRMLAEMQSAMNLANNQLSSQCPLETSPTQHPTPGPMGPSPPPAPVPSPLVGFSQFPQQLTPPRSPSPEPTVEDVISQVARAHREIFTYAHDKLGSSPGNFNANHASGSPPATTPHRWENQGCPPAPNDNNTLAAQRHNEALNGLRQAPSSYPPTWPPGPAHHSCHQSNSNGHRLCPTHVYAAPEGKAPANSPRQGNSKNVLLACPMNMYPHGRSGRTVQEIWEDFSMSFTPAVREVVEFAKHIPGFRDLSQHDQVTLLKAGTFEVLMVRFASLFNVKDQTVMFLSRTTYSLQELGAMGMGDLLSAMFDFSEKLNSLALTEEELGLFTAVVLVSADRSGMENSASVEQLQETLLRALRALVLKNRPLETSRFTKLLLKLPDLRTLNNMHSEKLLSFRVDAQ
On to `O=C(COC(=O)c1cccc(Br)c1)Nc1cccc2c1C(=O)c1ccccc1C2=O`, for which the activation is 18.5% (active).
Then `COC(=O)c1cccc(Cn2ccc3ccc(-c4ccc5ccn(C(=O)C6CCCCC6)c5c4)cc32)c1`, with 43.5% (active); and `CN(C)c1ccc(/C=C2\NC(=S)N(Cc3ccccc3)C2=O)cc1`, with 37.3% (active); and `COc1ccc2[nH]c(C(=O)Nc3ccccc3Cl)cc2c1`, with 30.5% (active).
Then `Cc1cc(C(C)(C)C)n2nc(C)c(-c3ccccc3)c2n1`, with 4.3%; and `Cc1c(-c2ccccc2)nc(N)c(C#N)c1-c1cccs1`, with 16.4%.
The same measure for `O=C(NCc1ccc(Cl)cc1)c1cc2c(nc3sccn32)s1`: 19.2% (active); for `C=CCNC(=O)CC12CC3CC(C1)CC(CC(=O)NCC=C)(C3)C2`: -0.299%.
Turning to `COC(=O)Cn1c(=NC(=O)c2cc(OC)c(OC)c(OC)c2)sc2cc(OC)ccc21`, the activation was 14.3%.
As for `Cc1ccc(-n2c(SCC(=O)NCCC3=CCCCC3)nc3n[nH]c(C)c3c2=N)cc1Cl`, the activation is 14.5%.
Regarding `CC(C)Cn1c(CN(Cc2ccccc2)Cc2ccccc2)nc2c1c(=O)n(C)c(=O)n2C`, the activation was 48.3% (active).
Then `O=S(=O)(c1ccc(Br)cc1)c1nc(-c2ccccc2)oc1NCc1cccnc1`, with 5.25%; and `Cc1cc(Br)cn2c(Cc3ccccc3C(F)(F)F)c(-c3ccc(Cl)cc3)nc12`, with 7.64%; and `COc1ccc(-n2nc3c(N4CCC(C(=O)NCc5ccccc5)CC4)nnc(C)c3c2C)cc1`, with 32.9% (active).
With `CN(C)S(=O)(=O)c1ccc(N2CCCC2)c(C(=O)Nc2ccc(Br)cc2F)c1`, the activation is 10.4%.
Take `Cc1nonc1NC(=O)CSc1nc2ccccc2cc1C#N`: the activation is 39.8% (active).
With `CS(=O)(=O)c1ccc2nc(NC(=O)c3ccc(N4CCCC4=O)cc3)sc2c1`, the activation is 18.3% (active).
The same measure for `CCN(CC)c1ccc2cc(C(N)=O)/c(=N\NC(=O)c3ccncc3)oc2c1`: 25.4% (active); for `COc1ccc(-c2csc(NC(=O)c3ccc(N4C(=O)CCC4=O)cc3)n2)cc1OC`: 16.5%; for `O=C(Nc1nnc(-c2ccccc2F)s1)c1ccccc1F`: 25.2% (active).
Then `COc1ccccc1N1CCN(CC(=O)Nc2ccnn2C2CCCC2)CC1`, with -5.83%; and `Cc1cc(C)c(/C=C2\C(=O)Nc3ccccc32)[nH]1`, with 32.5% (active).
With `Fc1ccc(CNc2nc3ccccc3n3nnnc23)cc1`, the activation was 27% (active).
Then `CCOC(=O)c1ccc(NC(=S)N2CCN(c3ccccn3)CC2)cc1`, with 12.8%.
The same measure for `S=c1nccc(-c2cc(Cl)sc2Cl)[nH]1`: 36.6% (active); for `CCOC(=O)C1=C(c2ccccc2)O/C(=C(/C(=O)OC)C(F)(F)F)S1`: 0.229%.
The same measure for `COc1ccc(CCNc2nc3ccc(C)cc3n3cnnc23)cc1OC`: 2.71%; for `COc1nc(-c2ccc(Cl)cc2)ccc1-c1noc(-c2cccs2)n1`: 46.9% (active); for `CCOC(=O)c1c(C)oc2cc(Br)c(OCC(N)=O)cc12`: 40.3% (active).
Take `Cc1ccc(-c2nc3c(C)cc(Br)cn3c2Cc2ccccc2)cc1`: the activation is 14.9% (active).
Then `CCCCNC(=O)CSc1nc2n[nH]c(C)c2c(=N)n1-c1cccc(Cl)c1C`, with 26.6% (active).
The same measure for `Cn1c(=NC(=O)c2ccc3c(c2)OCCO3)sc2cc(S(C)(=O)=O)ccc21`: 12.7%; for `COc1cc(OC)cc(-c2c(C#Cc3ccsc3)c3cc(-c4ccc(SC)cc4)ccc3n2C)c1`: 32.1% (active); for `O=C(COC(=O)c1ccccc1SCC(=O)NC1CCCCC1)NC1CCCCC1`: 86.9% (active).
With `Cc1nc(N2CCN(c3ccccn3)CC2)c2c(C)c(C(=O)Nc3ccc(F)c(Cl)c3)sc2n1`, the activation was 17.3%.
Then `CCOC(=O)c1c(NC(=O)CN2C(=O)NC3(CCC(C)CC3)C2=O)sc(C)c1CC` (stereo unspecified), with 11%.
The same measure for `CC1(C)Cc2nc3sc4c(SCC(=O)NC(c5ccccc5)c5ccccc5)ncnc4c3cc2CO1`: 138% (active); for `N#Cc1ccccc1Sc1ccccc1C(=O)OCC(=O)NC1CCCCC1`: 35.9% (active).
Consider `COC(=O)c1c(NC(C)=O)sc(C(=O)Nc2ccccc2OC)c1C`, for which the activation is 9.45%.
As to `CC(=O)c1cc(C#N)c(SCC(=O)Nc2nccs2)nc1C`, the activation was 29% (active).
The same measure for `COc1ccc(S(=O)(=O)N2CCOCC2)cc1C(=O)Nc1nc2ccccc2s1`: 20.7% (active); for `O=C(CCn1c(SCC(=O)c2ccccc2)nc2ccccc2c1=O)NCc1ccc(F)cc1`: 36.3% (active); for `c1ccc(-c2cc(-c3nnc4sc(-c5ccccn5)nn34)[nH]n2)cc1`: 26.1% (active).
Consider `CCCc1nc(SCC(=O)Nc2ccc(S(=O)(=O)N(C)C)cc2)c2ccccc2n1`, for which the activation is 18.2% (active).
Then `COc1cccc(-c2ccc(C#N)c(SCC(=O)NCCc3ccc(Cl)cc3)n2)c1`, with 13.2%.
The same measure for `Cc1nc2nc(SCC(=O)Nc3cccc(F)c3)[nH]c2cc1Br`: 20% (active).
As for `COc1ccc(-n2ncc3c(N4CCc5ccccc54)ncnc32)cc1`, the activation is 40.6% (active).
Then `Cc1sc2ncnc(N3CCC(C(=O)Nc4nc5ccc(Cl)cc5s4)CC3)c2c1C`, with 51% (active); and `CCCCCn1nnnc1C1c2ccccc2C(=O)N1Cc1ccco1` (stereo unspecified), with -8.88%.
Then `CCOC(=O)c1ccc(NC(=O)c2c(NCc3ccccc3)[nH]c(=O)[nH]c2=O)cc1`, with 1.79%; and `CCOc1cc(-c2cc(-c3ccc(OC)cc3)nc(N)c2C#N)ccc1O`, with 13.9%; and `C=CCn1c(=NC(=O)c2ccc(S(=O)(=O)N3CCCC3)cc2)sc2cc(NC(C)=O)ccc21`, with 34.3% (active).
For `COc1cc(Cl)c(C)cc1NC(=O)COC(=O)c1cc(SC)ccc1Cl`, the activation was 23.3% (active).
The same measure for `COc1cccc(-n2c(SCC(=O)c3c[nH]c4ccccc34)nc3ccccc3c2=O)c1`: 30.8% (active).
The same measure for `Cc1cccc(N(CC(=O)Nc2ccc(-c3nc4ccc(C)cc4s3)cc2)S(C)(=O)=O)c1`: 22.1% (active).
Then `CCC(C(=O)NC1CCCC1)N(C(=O)c1snc(C(N)=O)c1N)c1ccc2c(c1)OCCO2` (stereo unspecified), with 20.2% (active).
Consider `O=C(COc1ncnc2c(Cl)cc(Cl)cc12)N1CCN(S(=O)(=O)c2ccccc2)CC1`, for which the activation was 14.4%.
In the case of `CCCNC(=O)Nc1ccc2c(c1)C(=O)N(C)[C@H]1CC[C@H](CC(=O)NCC3CCCCC3)O[C@@H]1CO2`, the activation was 63.1% (active).
Then `CN1/C(=C\C=C2\N=C(c3ccc(F)cc3)OC2=O)C(C)(C)c2ccccc21`, with 5.84%; and `Cc1nc2cc(NC(=O)CSc3nc4c(C)cccc4cc3C#N)ccc2s1`, with 85.3% (active); and `Cc1cc(Br)ccc1NC(=O)c1sc2ncn(CC(=O)N3CCN(c4ccccn4)CC3)c(=O)c2c1C`, with 37.6% (active).
`Cc1ccc(NS(=O)(=O)c2cc3c(cc2Br)NC(=O)CO3)cc1C`: the activation was 5.15%.
The same measure for `Cc1cc(N/C=C\C(=O)c2ccc(Cl)c(Cl)c2)no1`: 4.17%; for `CCOc1ccc(-c2nnc3ccc(SC)nn23)cc1`: 26% (active).
Then `CN1C(=O)c2cccc3c(N)ccc(c23)C1=O`, with 225% (active); and `Cc1nc(SCC(=O)Nc2cc(C)on2)c2c3c(sc2n1)CCCC3`, with 43.7% (active).
The same measure for `O=c1cc(N2CCCCC2)c(-c2ccccc2)nn1Cc1cccc(F)c1`: 8.56%; for `COc1ccc(-c2nnc3ccc(SCc4ccccc4)nn23)cc1`: 14.9% (active); for `CCc1ccc2c(c1)cc(CN(C(=S)Nc1ccccc1Cl)C1CC1)c1nnnn12`: 2.01%.
With `c1ccc(CSc2ncnc3c2sc2nc(N4CCOCC4)c4c(c23)CCCC4)cc1`, the activation is 93.6% (active).
The same measure for `Cc1cc(NC(=O)CSc2nc3cc(Cl)ccc3c(=O)n2Cc2ccco2)no1`: 16.1%.
For the compound `COc1cc(OC)c(N2CC(C(=O)Nc3cc(Cl)ccc3N3CCOCC3)CC2=O)cc1Cl` (stereo unspecified), the activation was 1.79%.
The same measure for `CCC(C)C1(C2CCCC2)NC(=O)NC1=O` (stereo unspecified): -1.67%.
Then `Fc1c(F)c(C(F)(F)F)c(F)c(F)c1N1CCN(c2ccc3nnc(C(F)(F)F)n3n2)CC1`, with 40% (active); and `CCOc1cccc(NC(=O)Cn2nc(-c3ccc4c(c3)OCCO4)ccc2=O)c1`, with 15.3%; and `CCN1/C(=C\c2ccc3ccccc3[n+]2CC)Sc2cc(C)ccc21`, with 67.5% (active).
Then `CCc1ccccc1NC(=O)c1cc(-c2ccc3c(c2)OCO3)on1`, with 10.4%; and `N#Cc1c(-c2ccc(F)cc2)cc(C2CC2)nc1SCC(=O)c1cccs1`, with 65.1% (active).
In the case of `COC(=O)c1ccc(NC(=O)c2cc(Cl)ccc2OC)cc1`, the activation was 32.8% (active).
Then `COc1ccc(Cc2nnc(NC(=O)c3ccc(OC)cc3OC)s2)cc1`, with 9.03%; and `COc1ccc(CCNC(=O)CSc2nc(-c3ccc(OC)c(OC)c3)ccc2C#N)cc1`, with 37% (active); and `C=C(C)C1CC=C(C)/C(=N\NC(=O)CNc2ccccc2OC)C1` (stereo unspecified), with 6.76%.
Take `COc1ccc(-n2nc(C(=O)NCC(=O)Nc3cccc(C)n3)c3ccccc3c2=O)cc1`: the activation is 10.2%.
The same measure for `c1ccc2c(-c3nn4nnnc4c4ccccc34)cccc2c1`: 29.3% (active); for `COc1ccc(-c2csc3ncnc(N4CCN(S(=O)(=O)c5ccccc5C#N)CC4)c23)cc1`: 14.6%; for `O=C1CCCC2=C1C(c1ccccc1)n1c(s/c(=C/c3cccc(F)c3)c1=O)=N2` (stereo unspecified): 30% (active).
The same measure for `COc1ccc(/C=C2\SC(=S)N(CCCC(=O)NC3CCCC3)C2=O)cc1OC`: 31.3% (active).
Then `COc1ccc(CC(=O)Nc2ccc(-c3nnc(-c4ccc(C)cc4)o3)cc2)cc1`, with -0.593%.
For `CCOc1ccc2nc(Cl)c(C3CC(c4ccccc4)=NN3C(=O)c3cccs3)cc2c1` (stereo unspecified), the activation is -0.503%.
Then `COc1cc(OC)cc(-c2nc(=S)n3ccsc3n2)c1`, with 2.77%; and `Cc1cc(C)c2c(-c3ccc(F)cc3)c(C#N)c(=O)n(C)c2n1`, with 24.5% (active).
